Reference: PubChem BioAssay (Tox21)
Results filed as inconclusive are left out. Where a call stands in place of a potency, no number is given. A number with no mark means an inactive call. Activity calls are given as the source filed them. Calls follow the shape of the dose curve; as a rule, active = well fitted activation curve with a large enough effect in the signal ratio in the repeat runs (not every such curve was filed as active); inconclusive = weak or mixed curves; inactive = flat fitted curve, though single readings scatter; the % refers to the signal ratio.

Experiment: qHTS assay to identify small molecule agonists of the hypoxia (HIF-1) signaling pathway (AID 1224846)
Details: HRE-bla ME-180 cells, beta-lactamase ratio, 17 h; series mostly up to 76.8 µM
Description: U.S. Tox21 Program National Center for Advancing Translational Sciences [NCATS] NIH Chemical Genomics Center [NCGC] U.S. Environmental Protection Agency [EPA] National Institutes of Environmental Health Sciences [NIEHS] National Toxicology Program [NTP] U.S. Food and Drug Administration [FDA] Tox21 Assay Overview: Hypoxia-inducible factor-1 (HIF-1) is the major hypoxia-regulated transcription factor that controls cellular responses to low oxygen concentration. HIF-1 is composed of two subunits: hypoxia responsive HIF-1-alpha and constitutively expressed HIF-1-beta, which is also known as aryl hydrocarbon receptor nuclear translocator. During hypoxic conditions, HIF-1-alpha heterodimerizes with HIF-1-beta and translocates into the nucleus where the HIF-1 complex binds to the hypoxia-response element (HRE) and activates expression of target genes such as VEGF (vascular endothelial growth factor). The HIF-1 pathway is essential to normal growth and development, and is involved in the pathophysiology of cancer, inflammation, and ischemia. Using a beta-lactamase reporter-gene under control of the hypoxia response element, a cell-based assay [CellSensor(TM) HRE-bla ME-180 from Life Technologies, Carlsbad, CA] was used to measure hypoxia-induced signaling. Tox21 10K library compounds were measured for their ability to induce the reporter gene activity.
Tox21 Assay Protocol Summary: HRE-bla ME-180 cells were dispensed at 2,000 cells per well in 6 uL of assay medium containing 0.5% dialyzed FBS into black wall/clear-bottom 1536-well plates using a Multidrop Combi (Thermo Scientific, Waltham, MA) dispenser. After the assay plates were incubated at 37C and 5% CO2 for 5 hrs, 23 nL of compounds dissolved in DMSO, positive controls or DMSO only was transferred to each well of the assay plate using a Pintool station (Kalypsys, San Diego, CA). The assay plates were incubated at 37C and 5% CO2 for 17 hrs. One uL of LiveBLAzerTM B/G FRET substrate (CCF4-AM) (Life Technologies) was added to each well using a Flying Reagent Dispenser (Aurora Discovery, San Diego, CA).

Structure (SMILES)	Potency	activation
CCCC(C)c1ccccc1O (stereo not given)	inactive	–
CCCCCCCCOc1ccccc1C(=O)Nc1ccc(C(=O)OCC[N+](C)(CC)CC)cc1	inactive	–
Cc1nc(-c2ccc3c(c2)CCN(CCC2CCC(NC(=O)/C=C/c4ccc(F)cc4)CC2)CC3)no1 (stereo not given)	inactive	–
CC(C)(C)C1CCC(CC2=C(O)c3ccccc3C(=O)C2=O)CC1 (stereo not given)	inactive	–
O=C(c1ccc(O)cc1O)c1ccc(O)cc1O	inactive	–
CC(C)C(C)(C)C(C)(C)C(C)(C)S	inactive	–
CCCCN1C(=O)[C@@H]([C@H](O)C2CCCCC2)NC(=O)C12CCN(Cc1ccc(Oc3ccc(C(=O)O)cc3)cc1)CC2	inactive	–
CCC(N)(CO)CO	inactive	–
CC(C)OC(=O)c1cc2c(OCC(O)CNC(C)(C)C)cccc2[nH]1 (stereo not given)	inactive	–
Cc1cc(N)c(S(=O)(=O)O)cc1Cl	inactive	–
CN(C/C=C/C#CC(C)(C)C)Cc1cccc2ccccc12	inactive	–
CCCCCCCCCCCCCCCS(=O)(=O)Oc1ccccc1	inactive	–
CC(=O)OCC(C)OC(C)=O (stereo not given)	inactive	–
CCCCC(CC)COC(=O)c1ccccc1C(=O)O (stereo not given)	inactive	–
O=[N+]([O-])c1ccccc1Nc1ccccc1	inactive	–
CCC1=C[C@@H]2CN(C1)Cc1c([nH]c3ccccc13)[C@@](C(=O)OC)(c1cc3c(cc1OC)N(C)[C@H]1[C@@](O)(C(=O)OC)[C@H](OC(C)=O)[C@]4(CC)C=CCN5CC[C@]31[C@@H]54)C2	inactive	–
CO[Si](CCCNc1ccccc1)(OC)OC	inactive	–
CC1=NC(C)OC1C (stereo not given)	inactive	–
c1ccc(CSCc2ccccc2)cc1	inactive	–
CN1CCN(CCC(=O)N2c3ccccc3Sc3ccc(C(F)(F)F)cc32)CC1	inactive	–

Structure (SMILES)	Potency	activation
Nc1ccc2cc(S(=O)(=O)O)cc(O)c2c1N=Nc1ccccc1C(F)(F)F	inactive	–
COCCCC/C(=N\OCCN)c1ccc(C(F)(F)F)cc1	inactive	–
CC(NN)c1ccccc1 (stereo not given)	–	-1.03% [at 15.8 µM]
N#CC1(c2ccc(F)cc2)CCC(=O)CC1	inactive	–
Cc1cc(O)c(Cl)c(C)c1Cl	inactive	–
OCCCCCCCCCCCCBr	inactive	–
CCC(CN)=C(c1ccccc1)c1ccccc1	inactive	–
CCC(Cl)C(Cl)C(Cl)CC(Cl)C(Cl)C(C)Cl (stereo not given)	inactive	–
C/C=C(\C)C(=O)OCc1ccccc1	inactive	–
CSc1cnc(C)cn1	inactive	–
O=C(O)c1c(Cl)cccc1Cl	inactive	–
NC(=O)NS(=O)(=O)c1ccc(N)cc1	inactive	–
Oc1ccc2cc(SSc3ccc4cc(O)ccc4c3)ccc2c1	inactive	–
CC(C)n1nc(-c2cc3cc(O)ccc3[nH]2)c2c(N)ncnc21	inactive	–
CC(C)(C)c1ccc(C(=O)O)cc1	inactive	–
CCCCCOC(=O)CCCC	inactive	–
C=C(C)C(=O)OCC[N+](C)(C)C	inactive	–
CCN(CC)CCNC(=O)c1c(C)[nH]c(/C=C2\C(=O)Nc3ccc(F)cc32)c1C	inactive	–
Cc1c(C)c2c(c(C)c1O)CCC(C)(COc1ccc(CC3SC(=O)NC3=O)cc1)O2 (stereo not given)	inactive	–
O=C1c2ccccc2Cc2ccccc21	inactive	–
